Bioassay records (PubChem)
MLL CXXC-DNA inh = MLL CXXC-DNA interaction inhibition | Q03164 | MLL-CXXC / FITC-HOXA9 DNA fluorescence polarization | Potency, µM (series often up to 115 µM), actives largely listed as inhibitors | 290,000 compounds, 0.037% hits; active = well fitted inhibition curve with a large enough effect in the polarisation, with a control signal flat, not every such curve was filed as active; inconclusive = small, poorly fitted or top-dose-only effect, or effect the other way, or a change in a side signal; inactive = no such curve, though single readings can be large or run the other way; the % refers to the polarisation
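Fluorescence polarization: 7 uM MLL-CXXC (stock) preincubated 5 min with compounds, then 50 nM fluorescein-HOX-A9 DNA (stock) added; 30 min ambient. Buffer 50 mM Tris-HCl pH 7.5, 50 mM NaCl, 1 mM DTT, 0.05% BSA.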
GoLoco inh red = RGS12 GoLoco-Gai1 interaction inhibition | P63096 | Gai1:RGS12 GoLoco peptide FP, rhodamine, 10 min | Potency, µM (titrated, usually from 61.6 µM), usual class: inhibitors | 230,000 compounds, 0.44% hits; active = well fitted inhibition curve with a large enough effect, not every such curve was filed as active; inactive = no such curve, though single readings can be large or run the other way; note: nearly all actives have a fitted effect of over 30% in size
Menin-MLL FL inh = displaces fluorescein MLL peptide from human menin; Fluorescence polarization, fluorescein-MLL peptide displacement from menin; FP activity change, % at 61.4 µM; 290,000 tested, under 10 active; AID 1766; active = well fitted curve in the direction sought with a large enough effect in the polarisation, not every such curve was filed as active; inconclusive = small, poorly fitted or top-dose-only effect, or effect the other way, or a change in a side signal; inactive = no such curve, though single readings can be large or run the other way; the % refers to the polarisation
Menin MLL FP TR = inhibitors of human menin-MLL interaction, mutant MLL peptide. Menin + Texas Red MLL mutant peptide, fluorescence polarization. Potency, µM (series often up to 61.6 µM), most hits filed as inhibitors. 270,000 compounds, 0.23% hits. AID 1768; active = well fitted inhibition curve with a large enough effect in the polarisation, with a control signal flat, not every such curve was filed as active; inconclusive = small, poorly fitted or top-dose-only effect, or effect the other way, or a change in a side signal; inactive = no such curve, though single readings can be large or run the other way; the % refers to the polarisation
Target sequence (O00255 whole entry, looked up): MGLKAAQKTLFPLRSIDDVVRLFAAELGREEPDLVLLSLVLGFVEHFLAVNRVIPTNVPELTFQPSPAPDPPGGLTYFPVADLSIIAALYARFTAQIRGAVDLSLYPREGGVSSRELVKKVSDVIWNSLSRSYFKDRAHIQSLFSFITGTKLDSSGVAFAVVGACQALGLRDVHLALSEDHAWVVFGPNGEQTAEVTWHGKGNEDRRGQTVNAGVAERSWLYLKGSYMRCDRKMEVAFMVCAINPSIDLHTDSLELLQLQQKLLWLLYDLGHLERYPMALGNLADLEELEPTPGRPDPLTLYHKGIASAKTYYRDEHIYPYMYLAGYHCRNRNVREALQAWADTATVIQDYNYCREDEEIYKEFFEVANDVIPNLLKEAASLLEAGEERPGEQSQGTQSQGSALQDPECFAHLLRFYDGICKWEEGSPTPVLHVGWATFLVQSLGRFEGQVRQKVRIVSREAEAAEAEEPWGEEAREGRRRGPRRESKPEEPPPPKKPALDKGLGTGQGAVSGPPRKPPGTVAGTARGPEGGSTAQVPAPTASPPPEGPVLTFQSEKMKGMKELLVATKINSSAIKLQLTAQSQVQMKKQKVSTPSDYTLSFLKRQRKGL
Numbers stand for hits; – = inactive; ? = inconclusive; · = not tested or not shown; ! = not confirmed by another sample; [ ] = remark or other dose. The full list was thinned out, with hits kept by preference.

SMILES	MLL CXXC-DNA inh	GoLoco inh red	Menin-MLL FL inh	Menin MLL FP TR
CN1C(=O)/C(=C/c2ccc(-c3ccccc3[N+](=O)[O-])o2)SC1=Nc1ccc(Cl)c(C(=O)O)c1	–	14.1µM	–	–
O=C1C[C@H]2OCC=C3CN4CC[C@@]5(C(=O)O)[C@H](N1)C2[C@H]3C[C@H]45 (some centres not stated)	·	–[14.2 µM]	·	·
C=C(C)C(=O)OC[C@@H]1CCC[N@+]2(C)CCCCC12 (some centres not stated)	·	–	–	–
CCc1cccc(C)c1NC(=O)COC(=O)c1c2c(nc3ccccc13)/C(=C\c1cccs1)CCC2	–	–	–	14µM
Oc1cc2c(cc1O)[C@H]1c3ccc(O)c(O)c3OC[C@@]1(O)C2	·	4µM!	–	–
CC(C)OCC1CO1 (configuration not stated)	·	25µM	·	·
O=C(CC1SC(=O)N(c2ccccc2)C1=O)Nc1ccc(Cl)cc1 (configuration not stated)	–	–	–	·
O=C1C=CC2=C3c4cc(O)c(O)cc4CC3(O)COC2=C1O (configuration not stated)	·	2.5µM	?	?
COc1ccc(N2CCN(C(=O)c3cc(=O)c4cc(C)ccc4o3)CC2)cc1	–	·	–	?
COc1ccc(C(OCC2CO2)c2ccc(OC)cc2)cc1 (configuration not stated)	–	–	–	–
c1ccc(C(c2cccc3c2ccc2ccccc23)[C@H](c2ccccc2)c2cccc3c2ccc2ccccc23)cc1 (some centres not stated)	·	–[14.2 µM]	·	·
CCOC(=O)Cc1nnc(NC(=O)c2ccccc2OCC)s1	–	–	–	–
C#CCN[C@@H]1CCc2ccccc21	–	·	–	–
COc1cccc(/C=C/C2=CC3(C)CC2(C)C(c2cccc(OC)c2)CC3=O)c1 (configuration not stated)	·	·	–[11.7 µM]	–[11.7 µM]
CC(=O)Nc1ccn(C2OC(C(COC(C)=O)NC(=O)C(CCCCNC(=O)OCc3ccccc3)NC(=O)OC(C)(C)C)C(OC(C)=O)C2OC(C)=O)c(=O)n1 (configuration not stated)	·	·	–	–
O=C(NCc1ccc2c(c1)OCO2)O[C@@H]1C(=O)c2cc(Br)ccc2O[C@H]1c1ccc2c(c1)OCO2	·	–	–	–
CCCCC#CC1C=CC(Oc2cc(OC)c(OC)c(OC)c2)C(CO)O1 (configuration not stated)	·	·	–[11.7 µM]	–[11.7 µM]
CC(=O)OC1C2CCC1C([N+]1(C)CCCCC1)CC2 (configuration not stated)	–	14µM	–	–
Cc1cccc(CNc2ccnc(-c3ccc(N(C)C)cc3)n2)c1	·	–	–	–
O=C1NC(=O)C(Cc2ccc(OCCN3COc4ccccc4C3=O)cc2)S1 (configuration not stated)	·	·	–	–
O=C(Oc1ccccc1)N1CCC2(CC1)CCN(c1ccncc1)CC2	·	2.8µM	–	–
COc1ccc(OC)c(C2=Nn3c(nnc3-c3ccccc3OC)SC2)c1	·	·	?	–
C[C@@]12C[C@H](O)C3[C@H](CCC4=CC(=O)CC[C@]43C)[C@H]1CC[C@@H]2c1csc(N)n1 (some centres not stated)	·	–[14.2 µM]	·	·
COc1ccc(-c2nc3cnc(N(C)C)nc3n(CCC#N)c2=O)cc1	·	–	?	–
O=C(O)c1ccccc1-c1oc2cc(O)ccc2c(=O)c1Oc1ccccc1	·	–	–	–
SMILES	MLL CXXC-DNA inh	GoLoco inh red	Menin-MLL FL inh	Menin MLL FP TR
COc1cccc(Nc2ncc3nc(-c4cccs4)c(=O)n(C[C@H]4CCCO4)c3n2)c1	·	–	?	?
Cc1ccc(Nc2nc(Nc3ccc(C)cc3)nc(SC3=NCCS3)n2)cc1	–	–	–	39.8µM
CC/C=C\C/C=C\C/C=C\C/C=C\C=C\C(O)CCCC(=O)O (configuration not stated)	·	–	–	–
COc1ccc(N=Nc2nc3cc(Br)c(Br)cc3n2C)c(OC)c1	?	1.6µM	?	–
Cc1cc(O)c(C=O)c2c1C(=O)Oc1c(CO)c(O)c3c(c1O2)C(O)OC3=O (configuration not stated)	?	11µM	–	?
N#Cc1ccc(-c2csc(NC(=O)c3ccc(N4C(=O)CCC4=O)cc3)n2)cc1	?	–	–	·
O=C(O)c1cccc([N+](=O)[O-])c1	·	0.4µM	·	·
c1ccc2[nH]c(SN3CCOCC3)nc2c1	–	8.9µM	–	–
OCC1OC(c2ccccc2)C=CC1Oc1cc(Cl)cc(Cl)c1 (configuration not stated)	·	·	–[11.7 µM]	–[11.7 µM]
COc1ccc(NC(=O)COC(=O)/C=C/C(=O)OCC(=O)Nc2ccc(OC)c(Cl)c2)cc1Cl	–	8.91µM	–	–
COc1ccc(N2CCN(C(=O)c3cc(=O)c4cc(C)cc(C)c4o3)CC2)cc1	–	·	–	11µM
Cc1cc2c(nc1C)CCCCN2C[C@H](C)O/N=C1/[C@H]2O[C@@H]2[C@@H](O)[C@H]2[C@H]1CCn1c(=O)n(-c3ccccc3)c(=O)n12	·	·	–[11.7 µM]	–[11.7 µM]
O=C1c2ccccc2C(=O)c2c(O)ccc(O)c21	·	28µM	?	–
O=C(Nc1ncnc2c1ncn2[C@@H]1O[C@@H]2COP(=O)(O)O[C@H]2[C@H]1O)c1ccccc1	·	·	–	–
CN1CCC[C@@H]1c1cccnc1.O=C(O)c1ccccc1O.O=C([OH2+])c1ccccc1O.O=C([OH2+])c1ccccc1O.O=C([OH2+])c1ccccc1O.[Cu]	·	–[14.2 µM]	·	·
COC(=O)C1CSc2[nH]c(=O)sc2C1c1ccc(O)c(OC)c1 (configuration not stated)	–	20µM	–	–
CC(=O)Nc1c2c3c(cccc3n(C)c1=O)C(=O)c1ccccc1-2	–	–	?	–
CC1=NN(c2cccc(F)c2)C(=O)/C1=C/c1ccc(N(C)C)cc1	?	·	–	22.4µM
COc1ccc2nc(NC(=O)C3CCCN(S(=O)(=O)c4cccs4)C3)sc2c1 (configuration not stated)	–	–	–	22µM
CCn1c(/C=C/Nc2ccccc2)[n+](CC)c2cc(Cl)c(Cl)cc21	–	1.6µM	–	?
CC/C(C)=N/O	·	–	·	·
CC(=O)Nc1ccc(-c2cc(-c3ccccc3)nc(-c3ccccc3)n2)cc1	–	–	–	?
COc1ccc(OC)c2c1C(=O)C(Cl)=C(Cl)C2=O	–	0.45µM	–	·
COc1ccc(-c2cc(=O)c3ccc(O)cc3o2)cc1	·	–	–	22µM!
CC(=O)Nc1nc(CC(C)C)cc(-c2ccccc2)c1C#N	–	–	–	·
COc1ccc(C)cc1N	·	–	·	·
CN(C)c1ccc(C(=C2C=CC(=[N+](C)C)C=C2)c2ccccc2)cc1	–	14µM!	–	?
COC(=O)c1oc2ccc(Br)cc2c1NC(=O)c1ccccc1	–	–	–	28µM
COC1[C@@H](OC)C[C@H](C)[C@@H](OC)C2=CC(=O)C=C(NC(=O)/C(C)=C/C=C\[C@H](OC)[C@@H](OC(N)=O)/C(C)=C/[C@@H]1C)C2=O (some centres not stated)	·	·	–	–
